The record followed here is PubChem BioAssay.

Test [1] concerns Plasmodium falciparum Sir2 (PF13_0152, Sir2A). Kind of test: pfSir2 binders on small-molecule microarrays, primary screen, biochemical, small-molecule microarray, 635 nm fluorescence (AID 1098).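 Also: score merges spot fluorescence intensity with its signal-to-noise ratio.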 Conditions: small-molecule microarray binding, fluorescence 635 nm; higher = more signal.
Test [2] in a line: small-molecule microarray binders of probe aDKK1, primary screen, biochemical, biotinylated probe, 635/667 nm fluorescence (AID 1099).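 Also: score merges 667nm spot fluorescence with signal to noise across triplicate slides.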 Conditions: higher = more signal.
A short description of test [3]: small-molecule microarray binders of probe aCHRDL2, primary screen, biochemical, biotinylated probe, 635/667 nm fluorescence (AID 1100). Conditions: higher = more signal.
A short description of test [4]: splicing luciferase reporter signal modulators, primary screen, spliceosome inhibition project, cell-based, HEK293, splice +/- reporter (AID 1101).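 Also: HEK293 cells carrying a splicing-competent luciferase reporter gene; test concentration not given here.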 Conditions: luminescence, 24 h, higher = more signal, called active from +8 up or from −8 down. A general note: Reporter assays use an easily measured gene product as a stand-in for the process of interest.
In test [5] the target is Fibroblast growth factor 10 (Homo sapiens) (UniProt O15520). Nature of the test: FGF10 binders on small-molecule microarrays, primary screen, biochemical, small-molecule microarray, 635 nm fluorescence (AID 1102). Conditions: FGF10 binding, fluorescence 635 nm, higher = more signal.
Chain of Fibroblast growth factor 10 (Homo sapiens) (O15520 whole entry, looked up): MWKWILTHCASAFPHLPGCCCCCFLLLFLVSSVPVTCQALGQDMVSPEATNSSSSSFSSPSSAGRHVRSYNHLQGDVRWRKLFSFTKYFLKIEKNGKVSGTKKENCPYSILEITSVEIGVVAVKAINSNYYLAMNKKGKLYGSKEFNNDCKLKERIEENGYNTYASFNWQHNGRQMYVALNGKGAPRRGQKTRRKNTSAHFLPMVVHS
Test [6] concerns glycogen synthase kinase-3 (GSK3A per assay name; protocol says GSK3B). Nature of the test: GSK3 binders on small-molecule microarrays, primary screen, biochemical, small-molecule microarray, 635 nm fluorescence, GSK3A (AID 1103). Also: the record names both GSK3A and GSK3B. Conditions: small-molecule microarray binding, fluorescence 635 nm; higher = more signal.
Test [7] concerns the target Epidermal growth factor receptor (Homo sapiens) (UniProt P00533). Kind of test: EGFR binders on small-molecule microarrays, primary screen, biochemical, small-molecule microarray, 635 nm fluorescence (AID 1104).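 Also: score merges 667 nm emission intensity with spot signal to noise over triplicate slides.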 Conditions: EGFR binding, higher = more signal.
Test [8] addresses Follistatin-related protein 3 (Homo sapiens) (UniProt O95633). Nature of the test: FSTL3 binders on small-molecule microarrays, primary screen, biochemical, small-molecule microarray, 635 nm fluorescence (AID 1105).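 Also: score merges emission near 667 nm and signal to noise per printed spot across three slides.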 Conditions: FSTL3 binding, higher = more signal.
Test [9] addresses Dickkopf-related protein 1 (Homo sapiens) (UniProt O94907). Nature of the test: DKK1 binders on small-molecule microarrays, primary screen, biochemical, small-molecule microarray, 635 nm fluorescence scan (AID 1106).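 Also: score merges emission near 667 nm with signal to noise over three replicate slides.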 Conditions: DKK1 binding, higher = more signal.
Test [10] relates to Inhibin beta A chain (activin A). Nature of the test: INHBA (activin A) binders on microarrays, primary screen, biochemical, small-molecule microarray, 635 nm fluorescence scan (AID 1107).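 Also: mouse activin A protein probed at 4.33 µg/mL on printed slides; score merges bound-protein fluorescence near 667 nm with spot signal-to-noise.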 Conditions: small-molecule microarray binding, higher = more signal.
Test [11] deals with Human papillomavirus type 1a protein E7 (residues 44-93). Kind of test: HPV1a E7 fragment binders on microarrays, primary screen, biochemical, small-molecule microarray, residues 44-93, 635 nm fluorescence (AID 1108).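 Also: E7 fragment applied at 1 µg/mL in TBST for 1 h at 4 C; score combines spot fluorescence with its signal to noise ratio.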 Conditions: small-molecule microarray binding, fluorescence 635 nm; higher = more signal.
Test [12] is described as follows: modulators of HCV replicon luciferase signal, primary screen, HCV replication inhibitor project, Huh7 cells, luciferase reporter (AID 1109).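 Also: huh7 hepatoma cells harbouring a luciferase neomycin HCV replicon reporter; luciferase luminescence as measure of HCV replicon replication; test concentration not given here.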 Conditions: 48 h, higher = more signal. (In general: A replicon is a self-replicating genome or part of one, used to study replication in cells.)
Test [13] addresses Left-right determination factor 2 (Homo sapiens) (UniProt O00292). Nature of the test: LEFTY2 binders on small-molecule microarrays, primary screen, biochemical, small-molecule microarray, 635 nm fluorescence scan (AID 1110). Conditions: LEFTY2 binding, higher = more signal.
The target of test [14] is Calmodulin-1 (Homo sapiens) (UniProt P0DP23). Kind of test: CALM1 binders on microarrays, EGTA buffer, profiling panel, biochemical, small-molecule microarray, Cy5-labelled CALM1 (AID 1111).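 Also: labelled calmodulin applied in Tris saline Tween buffer holding calcium plus EGTA and DTT.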 Conditions: Cy5-CALM1 binding fluorescence, higher = more signal.
Test [15] shares this target. Nature of the test: calcium-bound CALM1 binders on microarrays, profiling panel, artefact control for SMM control-protein annotation, biochemical, small-molecule microarray, Cy5-labelled CALM1, plus calcium (AID 1112).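 Also: score merges spot fluorescence with signal to noise from triplicate slides.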 Conditions: Cy5-CALM1 binding fluorescence, higher = more signal.
Test [16] can be described thus: small-molecule microarray binders of probe aWnt5a, primary screen, biochemical, biotinylated probe, 635/667 nm fluorescence (AID 1113).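 Also: score merges 667 nm fluorescence intensity with signal-to-noise per printed feature.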 Conditions: higher = more signal.
Test [17] is described as follows: small-molecule microarray binders of probe aShh, primary screen, biochemical, biotinylated probe, 635/667 nm fluorescence (AID 1114).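 Also: probe is biotin-labelled aShh protein from a stem cell growth factor screen; measures binding of labelled protein to compounds printed on the slide; score merges feature fluorescence at 667 nm with signal-to-noise.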 Conditions: higher = more signal.
Test [18] in a line: small-molecule microarray binders of probe aNog, primary screen, biochemical, biotinylated probe, 635/667 nm fluorescence (AID 1115).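 Also: probe is biotinylated aNog protein used at 0.15 µg/mL for 1 h at 4 C; z-score combines 667 nm fluorescence of each spot with its signal to noise.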 Conditions: higher = more signal.
Test [19] concerns the target Torsin-1A-interacting protein 1 (Homo sapiens) (UniProt Q5JTV8). Nature of the test: LAP1 binders from COS7 cell lysate, primary screen, small-molecule microarray, 635/667 nm fluorescence (AID 1116). Conditions: COS7-hLAP1 lysate binding, 635 nm fluorescence, higher = more signal.
In test [20] the target is Alpha-bungarotoxin (Bungarus multicinctus) (UniProt P60615). Kind of test: alpha-bungarotoxin binders on microarray, profiling panel, artefact control for SMM control protein annotation, biochemical, small-molecule microarray, Alexa647 label, 635/667 nm fluorescence (AID 1117). Conditions: alpha-BTX-A647 binding fluorescence, higher = more signal.
Chain of Alpha-bungarotoxin (Bungarus multicinctus) (P60615 whole entry, looked up): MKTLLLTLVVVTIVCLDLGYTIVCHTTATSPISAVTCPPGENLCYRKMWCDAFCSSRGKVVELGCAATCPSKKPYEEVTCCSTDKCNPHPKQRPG

SMILES strings stand for the structures. The source made the active and inactive calls.

Chain of Dickkopf-related protein 1 (Homo sapiens) (O94907 whole entry, looked up): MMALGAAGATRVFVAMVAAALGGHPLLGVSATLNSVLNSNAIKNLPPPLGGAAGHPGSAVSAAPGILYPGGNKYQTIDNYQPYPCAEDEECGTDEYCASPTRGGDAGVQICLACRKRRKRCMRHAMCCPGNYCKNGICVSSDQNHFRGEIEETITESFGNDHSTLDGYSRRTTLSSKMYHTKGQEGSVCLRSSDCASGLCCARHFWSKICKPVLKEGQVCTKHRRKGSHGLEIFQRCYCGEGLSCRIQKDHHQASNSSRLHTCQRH
Chain of Torsin-1A-interacting protein 1 (Homo sapiens) (Q5JTV8 whole entry, looked up): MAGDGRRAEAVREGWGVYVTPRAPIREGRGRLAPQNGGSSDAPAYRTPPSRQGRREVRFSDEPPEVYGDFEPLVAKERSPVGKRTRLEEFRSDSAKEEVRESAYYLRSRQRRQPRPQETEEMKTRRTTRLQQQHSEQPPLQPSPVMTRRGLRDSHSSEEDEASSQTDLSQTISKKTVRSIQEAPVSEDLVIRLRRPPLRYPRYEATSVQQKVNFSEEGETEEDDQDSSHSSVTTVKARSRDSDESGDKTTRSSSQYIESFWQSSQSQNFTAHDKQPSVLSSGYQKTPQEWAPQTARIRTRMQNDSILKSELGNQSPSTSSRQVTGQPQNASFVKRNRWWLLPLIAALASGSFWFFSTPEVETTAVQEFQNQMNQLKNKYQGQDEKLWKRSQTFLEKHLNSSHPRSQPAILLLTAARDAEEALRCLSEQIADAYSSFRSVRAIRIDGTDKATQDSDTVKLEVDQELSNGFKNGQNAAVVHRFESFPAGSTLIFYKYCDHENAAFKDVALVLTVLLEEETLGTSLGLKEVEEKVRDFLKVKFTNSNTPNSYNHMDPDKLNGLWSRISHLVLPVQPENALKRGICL
Chain of Follistatin-related protein 3 (Homo sapiens) (O95633 whole entry, looked up): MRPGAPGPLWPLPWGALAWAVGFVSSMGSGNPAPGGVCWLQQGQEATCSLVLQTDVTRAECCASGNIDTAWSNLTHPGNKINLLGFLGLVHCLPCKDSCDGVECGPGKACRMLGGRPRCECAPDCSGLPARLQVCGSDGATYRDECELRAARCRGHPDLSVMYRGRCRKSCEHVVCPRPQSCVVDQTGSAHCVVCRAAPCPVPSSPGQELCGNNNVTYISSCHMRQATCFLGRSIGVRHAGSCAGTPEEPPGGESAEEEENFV
Chain of Epidermal growth factor receptor (Homo sapiens) (P00533 whole entry, looked up): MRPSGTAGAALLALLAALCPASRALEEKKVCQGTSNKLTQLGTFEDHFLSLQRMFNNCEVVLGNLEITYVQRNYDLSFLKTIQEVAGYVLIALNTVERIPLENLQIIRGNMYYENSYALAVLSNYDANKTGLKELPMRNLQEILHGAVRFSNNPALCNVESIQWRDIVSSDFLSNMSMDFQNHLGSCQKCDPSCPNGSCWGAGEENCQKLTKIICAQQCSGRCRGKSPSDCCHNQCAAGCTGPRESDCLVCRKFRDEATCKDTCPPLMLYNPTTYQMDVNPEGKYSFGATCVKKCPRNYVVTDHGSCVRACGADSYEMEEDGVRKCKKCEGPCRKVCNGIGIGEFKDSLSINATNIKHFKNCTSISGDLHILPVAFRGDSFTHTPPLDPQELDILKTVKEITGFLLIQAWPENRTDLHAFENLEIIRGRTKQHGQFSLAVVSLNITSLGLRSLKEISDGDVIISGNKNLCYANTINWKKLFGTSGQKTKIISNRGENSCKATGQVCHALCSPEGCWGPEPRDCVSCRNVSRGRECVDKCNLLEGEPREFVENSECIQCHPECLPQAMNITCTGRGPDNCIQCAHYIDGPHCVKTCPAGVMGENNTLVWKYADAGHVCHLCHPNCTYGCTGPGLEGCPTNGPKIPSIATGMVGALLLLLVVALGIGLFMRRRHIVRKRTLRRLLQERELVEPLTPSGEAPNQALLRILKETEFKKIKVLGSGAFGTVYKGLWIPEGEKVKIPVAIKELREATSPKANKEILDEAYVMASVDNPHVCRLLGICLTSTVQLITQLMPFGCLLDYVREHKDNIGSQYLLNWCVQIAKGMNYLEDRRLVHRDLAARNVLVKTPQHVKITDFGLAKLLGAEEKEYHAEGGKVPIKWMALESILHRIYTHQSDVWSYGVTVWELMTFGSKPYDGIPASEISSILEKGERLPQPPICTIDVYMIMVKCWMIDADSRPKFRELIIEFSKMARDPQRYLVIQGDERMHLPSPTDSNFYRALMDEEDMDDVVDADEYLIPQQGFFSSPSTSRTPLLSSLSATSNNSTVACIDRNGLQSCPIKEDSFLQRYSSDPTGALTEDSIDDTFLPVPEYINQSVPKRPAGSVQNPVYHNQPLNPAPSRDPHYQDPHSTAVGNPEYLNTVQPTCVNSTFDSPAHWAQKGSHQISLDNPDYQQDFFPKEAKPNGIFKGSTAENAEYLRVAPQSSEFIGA
Chain of Left-right determination factor 2 (Homo sapiens) (O00292 whole entry, looked up): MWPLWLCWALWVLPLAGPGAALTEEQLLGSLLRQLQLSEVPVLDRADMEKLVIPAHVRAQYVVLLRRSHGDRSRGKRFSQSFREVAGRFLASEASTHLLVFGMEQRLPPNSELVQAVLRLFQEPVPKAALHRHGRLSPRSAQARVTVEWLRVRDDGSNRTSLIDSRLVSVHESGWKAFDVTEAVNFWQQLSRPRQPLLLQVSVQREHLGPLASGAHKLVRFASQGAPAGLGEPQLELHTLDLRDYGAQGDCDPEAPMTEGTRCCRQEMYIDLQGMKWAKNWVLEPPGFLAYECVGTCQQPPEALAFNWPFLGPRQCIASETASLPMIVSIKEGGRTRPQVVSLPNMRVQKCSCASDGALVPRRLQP

As to `COC(=O)C(CC#Cc1ccc2c(c1)[C@]1(C(=O)N2)[C@H](C(=O)N2CCN(c3ncccn3)CC2)[C@H]2C(=O)O[C@H](c3ccccc3)[C@H](c3ccccc3)N2[C@@H]1c1ccc(O)cc1)C(=O)OC`, the composite z-score in test [1] turned out to be 1.57; in test [2], 2.26; in test [3], 1.34; in test [5], 1.09; in test [6], 1.37; in test [7], 1.18. Further, the composite z-score in [8] is 1.47; in [9], 0.856; in [10], 1.59; in test [11], 0.335; in test [13], 0.813; in test [14], 2.18. Also, the composite z-score was found to be 1.36 in test [15]; 0.436 in test [16]; 0.87 in [17]; 1.16 in test [18]; 2.45 in test [19]; 2.29 in test [20]. The z-score in test [4] is -0.0485 (inactive); in test [12], -1.66.
With `COc1ccc(NN2C(C(O)c3ccc(F)cc3)C=CC3C(=O)N(C4CCCCC4)C(=O)C32)cc1` (stereo not given), the composite z-score in [1] came out at 0.565; in [2], 0.959; in test [3], 0.763; in test [5], 0.995; in [6], 0.928; in [7] it was 0.801. The composite z-score in [8] amounted to 1.01; in test [9], 0.129; in test [10] it was 1.24; in test [11] it was 1.44; in [13], 0.14; in test [14] it was 1.08. For the same compound, the composite z-score was 0.722 in [15]; 0.0919 in test [16]; 0.108 in [17]; 1.03 in [18]; 0.297 in test [19]; 1.37 in [20]. The z-score in test [4] was -0.794 (inactive); in test [12] it was -0.502.
In the case of `COc1cc(CO)cc(I)c1O[C@H]1C=C(C(=O)NCCO)C[C@@H](N(CCN2CCOCC2)C(=O)C2CCCO2)[C@@H]1O` (stereo not given in full), the composite z-score in [1] was 0.226; in [2], -0.309; in test [3] it was -0.521; in [5] it was 0.322; in [6] it was 0.507; in test [7], 0.488. The composite z-score in [8] was 0.152; in test [9] it was 0.516; in [10], 0.356; in [11] it was 0.35; in test [13], 0.445; in [14] it was -0.292. The composite z-score is -0.671 in test [15]; -0.0606 in [16]; -0.0769 in test [17]; -0.248 in test [18]; 0.11 in test [19]; -0.197 in [20]. The z-score in test [4] was 0.0133 (inactive); in [12], 0.109.
For `N#Cc1ccc(NN2C(C(O)c3ccc(B(O)O)cc3)C=CC3CN(c4ccccc4)C(=O)C32)cc1` (stereo not given), the composite z-score in test [1] was 0.35; in [2] it was 0.0933; in test [3], 0.584; in [5], -0.792; in [6], -0.824; in test [7], -0.533. Also, the composite z-score is -0.172 in test [8]; -0.445 in test [9]; 0.462 in [10]; -0.664 in test [11]; -0.193 in test [13]; 0.0251 in test [14]. Besides, the composite z-score was -0.408 in test [15]; -0.144 in test [16]; -0.237 in test [17]; -0.196 in test [18]; 0.11 in test [19]; -0.0348 in test [20]. Also, the z-score in [4] is 0.441 (inactive); in [12] it was 0.277.
`C=CCC(OC(C)=O)[C@@H]1[C@@H](N(Cc2ccc(-c3ccccc3)cc2)C(=O)Cc2ccc(OC)cc2)c2cc(OCCCO)ccc2N1C(=O)Cc1ccc(OC)cc1` (stereo not given in full): the composite z-score in test [1] was -0.214; in [2] it was 0.642; in [3], 0.327; in test [5] it was 0.0842; in test [6], -0.0794; in [7], -0.0897. Also, the composite z-score in test [8] is -0.147; in [9], -0.191; in test [10] it was 1.59; in [11], -0.37; in test [13], 0.055; in test [14], 0.194. In addition, the composite z-score in [15] was 0.7; in [16] it was 0.055; in [17] it was -0.229; in test [18], -0.128; in [19] it was 0.468; in test [20] it was 0.171. The z-score was -0.581 (inactive) in test [4] and -0.496 in [12].
Consider `COCCOC(=O)N1C(=O)[C@@]2(c3cc(C#CCNC(N)=O)ccc31)[C@H](c1ccccc1OCCO)N1[C@H](c3ccccc3)[C@H](c3ccccc3)OC(=O)[C@H]1[C@@H]2C(=O)N1CCCCCCC1`, for which the composite z-score worked out at 1.42 in test [1]; 0.784 in [2]; 0.735 in test [3]; 0.739 in test [5]; 1.11 in test [6]; 0.5 in test [7]. Besides, the composite z-score came out at 1.23 in [8]; 0.557 in test [9]; 1.44 in [10]; 0.6 in test [11]; 0.621 in test [13]; 1.47 in test [14]. In addition, the composite z-score in test [15] was 0.716; in [16] it was 0.14; in test [17] it was 0.31; in test [18], -0.499; in test [19], 1.02; in test [20], 1.68. The z-score is -0.402 (inactive) in test [4] and -1.84 in [12].
